Hits are enriched below; roughly 0.9% of the tested compounds scored in any of these assays.
gsp ag = qHTS for Agonist of gsp, the Etiologic Mutation Responsible for Fibrous Dysplasia/McCune-Albright Syndrome: qHTS; gsp mutant cells, cAMP HTRF, 30 min; Potency, µM (top dose mostly 76.9 µM), for the others: top-dose activation (cAMP increase), most hits filed as activators; 340,000 compounds, 0.13% hits; AID 624287, 2012; active means well fitted activation curve with a large enough effect; inconclusive means small, poorly fitted or top-dose-only effect, or another doubt; inactive means no such curve, though single readings can be large or run the other way; cell line not stated here;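 further: phosphodiesterase inhibitor Ro 20-1724 added with compounds to block cAMP breakdown; potency means the concentration at half of the fitted maximal effect; nearly all actives have a fitted effect of over 60% in size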
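Cells stably selected in G418 were plated at 2000/well, grown 16-24 hr, then given compounds in DMSO with the PDE inhibitor […] (300 uM solution added) for 30 min at 37C; cAMP was read by HTRF.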
RXFP1 antagonist = qHTS Assay for Antagonists of the Relaxin Receptor RXFP1 | HEK293-RXFP1, relaxin-stimulated cAMP HTRF, 30 min; hits give low values | activity change, negative = inhibition, % at 57.5 µM | 350,000 compounds, 0.59% hits | AID 1259400, 2018;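 active means activity change of -60% or lower, but not beyond a set lower limit; inconclusive means change between -60% and -40%, or beyond the set limit; inactive means change above -40%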; further: on the % scale 0 is the no-effect control and ±100 the full control effect
gsp antagonist = qHTS for Antagonists of gsp, the Etiologic Mutation Responsible for Fibrous Dysplasia/McCune-Albright Syndrome: qHTS | gsp-mutant cells, cAMP HTRF, 30 min | Potency, µM (top dose mostly 76.9 µM), without a hit: at the top dose activity change, negative = inhibition, actives largely listed as inhibitors | 340,000 compounds, 0.4% hits; calls by dose curve; cell line not stated here;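 further: intracellular cAMP measured with PDE inhibitor Ro 20-1724 present during compound exposure; potency means the concentration at half of the fitted maximal effect; on the % scale 0 is the no-effect control and ±100 the full control effect; nearly all actives have a fitted effect of over 65% in size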
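G418-selected cells were plated in DMEM/10% FBS for 16-24 h at 37C, then treated with compounds plus the PDE inhibitor […] (300 uM solution added) for 30 min at 37C. Intracellular cAMP was measured by HTRF after 30 min lysis at room temperature.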
RXFP1 agonist = qHTS Assay for Agonists of the Relaxin Receptor RXFP1. Potency, µM (series often up to 57.5 µM), without a hit: at the top dose activation, usual class: activators. HEK293T-RXFP1 cAMP TR-FRET, 30 min; response scale: percent of porcine relaxin response, buffer zero. 370,000 compounds, 0.3% hits; active means well fitted activation curve with a large enough effect; inconclusive means small, poorly fitted or top-dose-only effect; further: potency means the concentration at half of the fitted maximal effect; on the % scale 0 is the no-effect control and ±100 the full control effect; nearly all actives have a fitted effect of over 60% in size
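HEK293T cells stably expressing RXFP1 were pretreated with the PDE4 inhibitor Ro 20174, exposed to compounds for 30 min at 37C, lysed, and cAMP was read by TR-FRET. Data normalized to buffer (basal) and 29 nM porcine relaxin (100%).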
The depositor's hits bear a star; ? = inconclusive; nt = not tested or not shown; [ ] = remark or other dose.

SMILES	gsp ag	RXFP1 antagonist	gsp antagonist	RXFP1 agonist
COCCCNC(=O)c1ccc(OC)c(OC2CCN(C(C)C)CC2)c1	20%	1	50µM*	2%
CC(C)(C)CC(=O)OCC(=O)[C@@]1(O)CC[C@H]2[C@@H]3CCC4=CC(=O)C=C[C@]4(C)[C@H]3[C@@H](O)C[C@@]21C	nt	-19	nt	nt
CCCc1nc2ccccc2n1CC(O)COc1ccc(C(=O)OC)cc1 (stereo unspecified)	nt	-8	nt	-2%
Cc1ccc(C(CNC(=O)Nc2ccc(Cl)cc2)N2CCN(C)CC2)cc1 (stereo unspecified)	?	-84*	6%	-3%
O=C(CCCn1c(=S)[nH]c2cc3c(cc2c1=O)OCO3)NCCc1ccc(Cl)cc1	?	-29	nt	nt
Cc1ccc(C)c(N2CCN(C(=O)C3CCN(c4nc(C)cc(C)n4)CC3)CC2)c1	-36%	-1	35µM*	0%
CN(CCOc1ccc(Cl)cc1)C(=O)c1cc(-c2ccco2)nc2ccccc12	-3%	-70*	?	3%
CCCC(=O)N(C1CC(C)C(C#N)(C#N)C1(C#N)C#N)N(C)C (stereo unspecified)	6%[15.4 µM]	-85*	-3%	0%
COc1cccc(C2CC(=O)Nc3c2c(=O)n(C)c2nc4ccccc4n32)c1OC (stereo unspecified)	nt	nt	nt	-2%
CCCOc1cccc(-c2nc3ccccc3c(=O)o2)c1	-8%[15.4 µM]	-84*	?	1%
COc1ccc(C(=O)N2c3nc(-c4ccco4)nn3C3(CCCCC3)[C@@H]3CCCC[C@@H]32)cc1OC	nt	-26	nt	0%
COc1cccc(C(=O)Nc2ccccc2N2CCN(C(=O)c3ccccc3)CC2)c1	6%	-8	25µM*	nt
CCCCC(=O)OC1=C(C(=O)c2ccccc2)N(CC)S(=O)(=O)c2ccccc21	nt	?	nt	-1%
CCOC(=O)c1c(CSC(=N)N)n(-c2ccccc2)c2cc(Br)c(OC(C)=O)cc12	2%[15.4 µM]	-61*	1%	0%
Cc1cc(C(=O)COC(=O)c2ccc(O)cc2)c(C)n1-c1ccccc1F	10%[15.4 µM]	-83*	9%	2%
CCOC(=O)N1CCc2c(sc3c2c(=O)n(-c2ccc(F)cc2)c(=O)n3CC(=O)c2ccc(Cl)cc2)C1	nt	-8	nt	22%
COc1ccccc1N1CCN(CC(O)COc2cc(C)cc(C)c2)CC1 (stereo unspecified)	nt	-6	nt	-1%
Cc1cc(C)c(Cn2c(=O)n(CCC(=O)NCc3ccc4c(c3)OCO4)c(=O)c3ccccc32)c(C)c1	nt	nt	nt	15%
CCCN1C(=O)/C(=C/c2c(NCCCOCC)nc3c(C)cccn3c2=O)SC1=S	-2%	5	3%	1%
Cc1cc(C)cc(NC(=O)CSc2nnc(COc3ccccc3Cl)o2)c1	nt	nt	nt	1%
Cn1c(O)c(/C=N/NC(=O)c2cc3ccccc3cc2O)c2ccccc21	-8%[15.4 µM]	?	35µM*	5%
COc1cccc(NC(=O)CN(C)C(=O)c2cc(-c3ccco3)nc3ccccc23)c1	11%[15.4 µM]	-32	-12%	2%
Clc1ccccc1/C=C/C=N/Nc1nc(N2CCOCC2)nc(N2CCOCC2)n1	-7%[15.4 µM]	-23	13µM*	-1%
S=c1[nH]c2nc(Cl)c(Cl)nc2[nH]1	13µM*	3	nt	nt
C[C@H]1O[C@H](O[C@H]2[C@H](O)[C@@H](O)[C@@H](O[C@H]3[C@H](O)[C@@H](O)[C@H](O)O[C@@H]3CO)O[C@@H]2CO)[C@H](O)[C@@H](O)[C@@H]1N[C@H]1C=C(CO)[C@@H](O)[C@H](O)[C@H]1O	nt	-5	nt	nt
SMILES	gsp ag	RXFP1 antagonist	gsp antagonist	RXFP1 agonist
C=CCN1C(=O)/C(=C/c2ccc(OC(C)=O)c(OCC)c2[N+](=O)[O-])SC1=S	-119%	-12	25µM*	2%
CN(C)CCCNC(=S)N(Cc1cccs1)Cc1cc2cc3c(cc2[nH]c1=O)OCCO3	?	-63*	2%	1%
CCC(NC(=O)Nc1nnc(C(F)(F)F)s1)(C(F)(F)F)C(F)(F)F	0%	-2	4.5µM*	1%
CCOc1ccc2nc(NC(=O)CSc3nc(-c4ccccc4)c(C#N)c(=O)[nH]3)sc2c1	7%[15.4 µM]	-13	-9%	?
O=C(NNC(=O)c1cccc(S(=O)(=O)N2CCN(c3ccccc3)CC2)c1)c1ccc(Cl)cc1	11µM*	nt	-9%	-1%
COc1ccccc1Nc1c2c(nc3ccc(NC(=O)c4cccc(OC)c4OC)cc13)CCCC2	nt	-29	nt	1%
Cc1cccc(Cn2c(=O)n3nc(-c4ccccc4)nc3c3ccccc32)c1	nt	nt	nt	1%

Screens: PubChem BioAssay, National Center for Advancing Translational Sciences (NCATS)
